Bioassay records from PubChem.
Compounds with a hit are over-represented: about 1.5% of the library has one in this group of screens.
BLM helicase inh-1 – Bloom syndrome helicase (human) inhibition; recombinant BLM DNA unwinding, fluorescence dequenching; Potency, µM (series often up to 56.1 µM), for inactives: top-dose activity change, negative = inhibition, hits mostly inhibitors; 350,000 tested, 0.2% active; AID 2528;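 further: potency means the concentration at half of the fitted maximal effect; plate controls were vehicle for no effect and no enzyme for full effect; nearly all actives have a fitted effect of over 35% in size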
PI5P4K alpha inh – inhibitors of human PI5P4K alpha; PI5P4Kalpha enzyme, ADP-Glo luminescence, 60 min; hits give low values; AID 652105; 330,000 tested, 1.2% active; max response, %; active means max response of -50% or lower; inconclusive means between -30% and -50%; inactive means -30% or higher; further: value at the top dose of about 77 µM; on the % scale 0 is the no-effect control and ±100 the full control effect
Target sequence (P48426 whole entry, looked up): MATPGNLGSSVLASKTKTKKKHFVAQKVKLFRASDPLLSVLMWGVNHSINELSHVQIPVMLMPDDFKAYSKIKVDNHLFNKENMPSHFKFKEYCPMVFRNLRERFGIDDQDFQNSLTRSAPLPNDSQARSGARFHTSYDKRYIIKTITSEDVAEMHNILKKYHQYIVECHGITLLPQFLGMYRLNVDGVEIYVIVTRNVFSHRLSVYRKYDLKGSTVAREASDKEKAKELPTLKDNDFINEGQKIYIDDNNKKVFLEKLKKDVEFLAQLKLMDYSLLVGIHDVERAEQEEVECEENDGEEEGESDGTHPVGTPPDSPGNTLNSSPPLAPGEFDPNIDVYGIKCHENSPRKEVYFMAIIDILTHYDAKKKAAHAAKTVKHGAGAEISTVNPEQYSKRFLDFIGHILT
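PI5P4Kalpha ADP-Glo assay; 5 microM ATP final; 60 min RT reaction; HEPES pH 7.4/EGTA/CHAPS, 5% DMSO; controls lacking substrate or enzyme; luminescent end-point.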
RECQ1 inh-1 – inhibitors of human RECQ1 DNA helicase. RECQ1 DNA unwinding, red fluorescence kinetic read. Potency, µM (highest dose often 57.3 µM), for the others: at the highest dose activity, negative = inhibition, actives largely listed as inhibitors. 240,000 tested, 0.54% active. AID 2549;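 further: potency means the concentration at half of the fitted maximal effect; plate controls were vehicle for no effect and no enzyme for full effect; nearly all actives have a fitted effect of over 30% in size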
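RECQ1T1 50 nM; forked duplex (20 bp + 30-nt ss tails) 200 nM, ATP 2 mM final; pH 8.0, 2 mM MgCl2, 2.5 ug/ml poly(dI-dC); 15 min compound preincubation; discontinuous kinetic read over 2 h at RT.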
WRN helicase inh-1 – inhibitors of human WRN helicase; Q14191; WRN helicase unwinding, fluorescent forked duplex, kinetic; Potency, µM (titrated, usually from 114 µM), for the others: top-dose activity change, negative = inhibition, actives largely listed as inhibitors; 360,000 tested, 0.46% active; further: potency means the concentration at half of the fitted maximal effect; on the % scale 0 is the no-effect control and ±100 the full control effect; nearly all actives have a fitted effect of over 55% in size
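WRN at 20 nM final was preincubated with compound for 15 min at room temperature; reaction started with 100 nM forked duplex oligonucleotide carrying fluorophore and quencher plus 2 mM ATP (final). Unwinding followed kinetically by red fluorescence (ex 525/em 598 nm).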
APE1 inh – APE1 (human) endonuclease inhibition; P27695; Potency, µM (highest dose often 65.8 µM), inactives show at the top dose activity change, negative = inhibition, usual class: inhibitors; AID 2517; recombinant APE1, TAMRA/BHQ-2 abasic DNA cleavage fluorescence; 350,000 tested, 0.35% active;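 further: potency means the concentration at half of the fitted maximal effect; plate controls were vehicle for no effect and reference inhibitor for full effect; nearly all actives have a fitted effect of over 55% in size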
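Activity was derived from the fluorescence gain between first and third kinetic reads (60 s intervals, ex 525/em 598 nm) after 50 nM THF-abasic TAMRA/BHQ-2 duplex was added to 0.75 nM APE1 preincubated 15 min with compound.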
FEN1 inh-1 – inhibitors of human flap endonuclease 1. P39748. Recombinant FEN1 flap cleavage, fluorescence, 15 min. Potency, µM (highest dose often 114 µM), without a hit: at the top dose activity change, negative = inhibition, hits mostly inhibitors. 390,000 tested, 0.35% active. AID 588795; further: potency means the concentration at half of the fitted maximal effect; on the % scale 0 is the no-effect control and ±100 the full control effect; nearly all actives have a fitted effect of over 65% in size
Target sequence (P39748 whole entry, looked up): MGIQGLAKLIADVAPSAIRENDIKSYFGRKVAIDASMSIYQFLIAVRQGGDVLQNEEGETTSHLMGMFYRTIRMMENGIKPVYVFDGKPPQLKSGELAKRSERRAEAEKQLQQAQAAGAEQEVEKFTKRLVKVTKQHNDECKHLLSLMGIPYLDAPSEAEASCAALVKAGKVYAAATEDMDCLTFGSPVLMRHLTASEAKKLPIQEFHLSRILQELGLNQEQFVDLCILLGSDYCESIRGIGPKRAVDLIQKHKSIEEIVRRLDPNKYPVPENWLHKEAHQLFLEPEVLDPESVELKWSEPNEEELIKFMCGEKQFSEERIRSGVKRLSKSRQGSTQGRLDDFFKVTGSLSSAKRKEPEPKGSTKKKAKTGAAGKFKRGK
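Reaction started by adding substrate (50 nM final) to 10 nM enzyme after 15 min room-temperature compound preincubation. Reads at 0 and 15 min, with data normalized and fitted to a four-parameter Hill equation.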
RECQ1 inh conf – confirmation of human RECQ1 helicase inhibitors. shares compounds with RECQ1 inh-1. RECQ1 helicase DNA unwinding, fluorescence. Potency, µM (titrated, usually from 229 µM), for inactives: top-dose activity change, negative = inhibition, hits mostly inhibitors. 610 tested, 28% active. AID 2708; further: potency means the concentration at half of the fitted maximal effect; on the % scale 0 is the no-effect control and ±100 the full control effect; nearly all actives have a fitted effect of over 45% in size
ADP FP counter – displaces ADP in a fluorescence polarization counter-screen for RECQ1 hits; shares compounds with RECQ1 inh-1; ADP fluorescence polarization displacement counterscreen; Potency, µM (series often up to 228 µM), for the others: at the highest dose activity change, negative = inhibition, actives largely listed as inhibitors; 530 tested, 27% active; further: potency means the concentration at half of the fitted maximal effect; on the % scale 0 is the no-effect control and ±100 the full control effect; nearly all actives have a fitted effect of over 45% in size
RECQ1 inh-2 – RECQ1 helicase inhibition confirmed, round 2 | shares compounds with RECQ1 inh-1 | recombinant RECQ1 DNA unwinding, red fluorescence | Potency, µM (titrated, usually from 119 µM), for inactives: at the top dose activity, negative = inhibition, actives largely listed as inhibitors | 1,100 tested, 15% active; further: potency means the concentration at half of the fitted maximal effect; on the % scale 0 is the no-effect control and ±100 the full control effect; nearly all actives have a fitted effect of over 50% in size
FEN1 inh-2 – confirmation of human FEN1 inhibitors; FEN1 flap cleavage, TAMRA/BHQ2 fluorogenic DNA substrate; Potency, µM, most hits filed as inhibitors; shares compounds with FEN1 inh-1; AID 720498; 880 tested, 79% active; further: potency means the concentration at half of the fitted maximal effect; nearly all actives have a fitted effect of over 60% in size
WRN helicase inh-2 – WRN helicase inhibition, cherry-pick retest; shares compounds with WRN helicase inh-1; WRN helicase DNA unwinding, fluorescence kinetic; Potency, µM (doses to about 57.1 µM), for the others: top-dose activity, negative = inhibition, usual class: inhibitors; 610 tested, 63% active; further: potency means the concentration at half of the fitted maximal effect; nearly all actives have a fitted effect of over 65% in size
TO DNA binding – DNA binding via thiazole orange displacement | thiazole orange DNA binding displacement, fluorescence | Potency, µM (top dose mostly 57.1 µM), for inactives: at the top dose activity change, negative = inhibition, usual class: inhibitors | shares compounds with WRN helicase inh-1 | AID 720499 | 610 tested, 10% active;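 further: drop in dye fluorescence marks compound binding to DNA; potency means the concentration at half of the fitted maximal effect; on the % scale 0 is the no-effect control and ±100 the full control effect; nearly all actives have a fitted effect of over 60% in size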
BLM helicase inh-2 – counter-screen for WRN helicase inhibitors: human BLM helicase inhibition; shares compounds with WRN helicase inh-1; Recombinant BLM helicase DNA unwinding, red fluorescence; Potency, µM (doses to about 57.1 µM), for the others: at the top dose activity change, negative = inhibition, most hits filed as inhibitors; 610 tested, 60% active; further: potency means the concentration at half of the fitted maximal effect; nearly all actives have a fitted effect of over 60% in size
* = called active by the depositor; i = inactive; ? = inconclusive; nt = no result given; [ ] = dose if it differs, or a comment. Unless noted, the call rests on the fitted dose curve; in most records, active means well fitted curve in the direction sought with a large enough effect; inconclusive means small, poorly fitted or top-dose-only effect, or another doubt; inactive means no such curve, though single readings can be large; an effect the other way counts as inactive or inconclusive.

SMILES	BLM helicase inh-1	PI5P4K alpha inh	RECQ1 inh-1	WRN helicase inh-1	APE1 inh	FEN1 inh-1	others
CN1C[C@@H](C(=O)N[C@@]2(C)O[C@]3(O)C4CCCN4C(=O)[C@@H](Cc4ccccc4)N3C2=O)C=C2c3cccc4[nH]cc(c34)C[C@@H]21 (some centres not stated)	-13.7%	nt	?	nt	?	nt	RECQ1 inh conf=?;ADP FP counter=7.94µM*
N#CC(Cl)(Cl)Cl	nt	nt	0.9%	nt	0.0%	nt
c1ccc(C2N3CCCN23)cc1 (configuration not stated)	-0.7%	5.9	7.94µM*	-4.2%[57.1 µM]	10.7%	10.2%	RECQ1 inh conf=13.4%[114 µM];ADP FP counter=-2.3%[91.9 µM]
C/C=C1/C[C@@H](C)[C@@](C)(O)C(=O)OCC2=CCN3CC[C@@H](OC1=O)[C@@H]23	-4.3%	nt	?	nt	?	?	RECQ1 inh-2=-0.3%
COC1C(C)OC(OC2CC(C)(O)Cc3cc4c(c(O)c32)C(=O)c2c(O)cc3c(c2C4=O)OC2OC3(C)C(O)C(N(C)C)C2O)C(OC)C1(C)OC (configuration not stated)	nt	0.0	nt	15.8µM*	nt	15.8µM*	FEN1 inh-2=4.78*;WRN helicase inh-2=2.15µM*;TO DNA binding=445.6%;BLM helicase inh-2=?
CCn1nc(-c2cccs2)nc2c(=O)n(C)c(=O)nc1-2	1.12µM*	0.2	3.55µM*	-34.3%	-2.6%	12.7%	RECQ1 inh conf=?;ADP FP counter=6.8%[91.9 µM]
CCC[CH2][Sn]([Cl])([Cl])[Cl]	nt	nt	-1.9%	nt	-3.1%	nt
CN(C)C1C(=O)C(C(N)=O)C(=O)C2(O)C(=O)C3C(=O)c4c(O)cccc4C(C)(O)C3C(O)C12 (configuration not stated)	-5.3%	nt	i	nt	nt	nt
CCNCC	nt	nt	-4.1%	nt	1.7%	nt
CCN(CC)c1ccc(CC2C(=O)N(C)C(=O)N(C)C2=O)cc1	1.6%	-3.1	31.6µM*	20µM*	-4.5%	-27.6%	RECQ1 inh-2=44.7µM*
CN1C2CCCC1CC(=O)C2	-7.2%	nt	-16.1%	nt	0.1%	nt
O=C(c1ccc2nc(-c3ccco3)c(-c3ccco3)nc2c1)N1CCC2(CC1)OCCO2	28.2µM*	-20.2	12.6µM*	?	?	-8.5%	RECQ1 inh conf=17.8%[114 µM];RECQ1 inh-2=-7.3%
O=C(c1ccc(CS(=O)(=O)c2ccccc2)o1)N1CCC2(CC1)OCCO2	-19.1%	nt	?	-5.8%[11.6 µM]	?	5.9%	RECQ1 inh-2=?
CCOP(=S)(OCC)OCCSCC	-0.5%	nt	-12.5%	nt	-1.8%	nt
CCC1(C)CC(C(N)=S)CCO1 (configuration not stated)	-2.9%	-8.3	10.3%	?	-1.1%	-0.8%
CN(C)C1C(=O)C(C(N)=O)=C(O)[C@@]2(O)C(=O)C3=C(O)c4c(O)cccc4[C@](C)(O)C3C(O)C12 (some centres not stated)	-6.7%	nt	10µM*	nt	?	nt	RECQ1 inh conf=-37.6%;ADP FP counter=7.08µM*
COc1ccc(N2C(=O)/C(=C/c3ccc(N(C)C)o3)C(=O)NC2=S)cc1	-1.9%	0.5	nt	-5.4%	1.2%	14.3%
CC[C@@]1(O)C(=O)OCc2c1cc1n(c2=O)Cc2cc3c(O)cccc3nc2-1	-16.7%	nt	?	nt	?	nt	RECQ1 inh-2=?
c1cc(OCC2CO2)cc(OCC2CO2)c1 (configuration not stated)	nt	nt	-1.9%	nt	?	nt
Cc1ccccc1N1C(=O)NC(=O)/C(=C\c2ccc3c(c2)CCCN3Cc2ccccc2)C1=O	-22.5%	-64.6*	3.4%	13.4µM*	-0.6%	-35.8%	WRN helicase inh-2=?;TO DNA binding=6.8%;BLM helicase inh-2=24.1µM*
CCOC(=O)C1CCCN(c2ccc([N+](=O)[O-])c3nonc23)C1 (configuration not stated)	-10.5%	-2.4	28.2µM*	?	?	?	RECQ1 inh-2=56.2µM*;FEN1 inh-2=67.5*;WRN helicase inh-2=24.1µM*;TO DNA binding=i;BLM helicase inh-2=24.1µM*
O=C(Cc1cc(=O)oc2cc(O)ccc12)NN=Cc1ccc(N(CCCl)CCCl)cc1	nt	-0.1	nt	?	nt	31.6µM*	FEN1 inh-2=37.9*
CN1C(=O)C(=Cc2ccc(N3CCOCC3)c([N+](=O)[O-])c2)C(=O)N(C)C1=O	1.1%	nt	19.9%	nt	-1.3%	nt
O=C(O)c1ccccc1-c1c2cc(Br)c(=O)cc-2oc2[c]([Hg])c(O)c(Br)cc12	15.8µM*	nt	25.1µM*	nt	25.1µM*	nt	RECQ1 inh conf=11.2µM*;ADP FP counter=0.199µM*
COC(=O)c1nc(-c2ccc3c(n2)C(=O)C(N)=C(OC)C3=O)c(N)c(-c2ccc(OC)c(OC)c2O)c1C	-18.4%	-7.3	9.9%	?	?	15.8µM*	FEN1 inh-2=37.9*
CN(C)[C@@H]1C(=O)C(C(N)=O)=C(O)[C@@]2(O)C(=O)C3=C(O)c4c(O)cccc4[C@@](C)(O)C3C[C@@H]12 (some centres not stated)	nt	-11.0	nt	-8.3%	-0.1%	?
O=C1NC(=O)N(CCC2=CCCCC2)C(=O)/C1=C\c1cccs1	-14.6%	?	15.6%	?	-6.1%	?
C/C(O)=C1\C(=O)[C@@H]2[C@H]3c4c[nH]c5cccc(c45)C[C@H]3C(C)(C)N2C1=O	nt	nt	5.9%	nt	15.2%	nt
